Results on five molecules are retold here after the supplement of paper PMC4022240.

± gives the standard deviation.

Common to all, as to test: peptide microarray binding signal (635 nm), min-max normalized on array (fraction of array maximum); higher = stronger binding
The target in assay [1] is T1, HaloTag-ATRX ADD domain (163-292).
T1 chain: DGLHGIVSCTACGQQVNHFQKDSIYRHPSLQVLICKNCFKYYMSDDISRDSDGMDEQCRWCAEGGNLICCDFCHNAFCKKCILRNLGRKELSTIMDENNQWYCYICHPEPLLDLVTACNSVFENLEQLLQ
Put shortly: (§1)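 An Axon GenePix 4000B scanned the arrays at 635 nm for signal and at 532 nm to catch misprints. Those arrays held histone 13-mer peptide–cellulose conjugates printed in triplicate on nitrocellulose with a Cy3 tracer, blocked overnight at 4°C and probed for 1 h at 4°C with biotin-labelled HaloTag reader fusions (10 nM to 1 μM) plus streptavidin-Alexa Fluor 647 or with rabbit histone antibodies (1:10,000 to 1:2,000) plus anti-rabbit Alexa 647. Each binding signal is a triplicate-spot mean intensity, scaled min-max within its library.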

Assay [2] concerns the target HaloTag-ING2 PHD (mouse Ing2 200-280). In a few lines: as §1
Assay [3] has as its target anti-H3K4me3 antibody ab8580. Put shortly: as §1
The target of assay [4] is anti-H3K9me3 antibody ab8898. In a few lines: as §1
The mark [5] stands for this setting: peptide region: H4 53-65, peptide modifications: H4K59me1, binder concentration: 1:2,000 dilution.
Setting [6] is: peptide region: H4 53-65, peptide modifications: H4K59me1, binder concentration: 1:10,000 dilution.
The mark [7] stands for this setting: peptide region: H4 38-50, peptide modifications: H4K44me3 H4R45cit, binder concentration: 1:2,000 dilution.
Where [8] appears, read: peptide region: H4 38-50, peptide modifications: H4K44me3 H4R45cit, binder concentration: 1:10,000 dilution.
Where [9] appears, read: peptide region: H4 38-50, peptide modifications: H4R45me1, binder concentration: 1:2,000 dilution.
Setting [10] is: peptide region: H4 38-50, peptide modifications: H4R45me1, binder concentration: 1:10,000 dilution.
Where [11] appears, read: peptide region: H4 38-50, peptide modifications: H4R45cit, binder concentration: 1:2,000 dilution.
The mark [12] stands for this setting: peptide region: H4 38-50, peptide modifications: H4R45cit, binder concentration: 1:10,000 dilution.
Where [13] appears, read: peptide region: H4 38-50, peptide modifications: H4K44me2 H4R45me2a, binder concentration: 1:2,000 dilution.
[14] abbreviates: peptide region: H4 38-50, peptide modifications: H4K44me2 H4R45me2a, binder concentration: 1:10,000 dilution.

As to ETRGVLKVFLENV [H4 53-65 E T R G V L Kme V F L E N V], the “peptide microarray binding signal” value in assay [1] (peptide region: H4 53-65, peptide modifications: H4K59me1, binder concentration: 50 nM) was 0.00605 ± 0.00068; in assay [1] (peptide region: H4 53-65, peptide modifications: H4K59me1, binder concentration: 500 nM), 0.00795 ± 0.00042; in assay [2] (peptide region: H4 53-65, peptide modifications: H4K59me1, binder concentration: 10 nM), 0.00847 ± 0.001; in assay [2] (peptide region: H4 53-65, peptide modifications: H4K59me1, binder concentration: 100 nM), 0.0164 ± 0.0049; in assay [3] (setting [5]), 0.00213 ± 0.00025; in assay [3] (setting [6]), 0.00314 ± 0.00021. For the same molecule, the “peptide microarray binding signal” value in assay [4] (setting [5]) was 0.00166 ± 0.00016; in assay [4] (setting [6]), 0.00231 ± 8.4e-05.

Turning to ARRGGVKRISGLI [H4 38-50 A R R G G V Kme3 Rcit I S G L I], the “peptide microarray binding signal” value turned out to be 0.0125 ± 0.00042 in assay [1] (peptide region: H4 38-50, peptide modifications: H4K44me3 H4R45cit, binder concentration: 50 nM); 0.0116 ± 0.0018 in assay [1] (peptide region: H4 38-50, peptide modifications: H4K44me3 H4R45cit, binder concentration: 500 nM); 0.00836 ± 0.00091 in assay [2] (peptide region: H4 38-50, peptide modifications: H4K44me3 H4R45cit, binder concentration: 10 nM); 0.00588 ± 0.0012 in assay [2] (peptide region: H4 38-50, peptide modifications: H4K44me3 H4R45cit, binder concentration: 100 nM); 0.00387 ± 0.00082 in assay [3] (setting [7]); 0.00502 ± 0.00084 in assay [3] (setting [8]). In addition, the “peptide microarray binding signal” value was 0.00444 ± 0.00077 in assay [4] (setting [7]) and 0.00467 ± 0.00024 in assay [4] (setting [8]).

As for ARRGGVKRISGLI [H4 38-50 A R R G G V K Rme I S G L I], the “peptide microarray binding signal” value in assay [1] (peptide region: H4 38-50, peptide modifications: H4R45me1, binder concentration: 50 nM) amounted to 0.00486 ± 6.2e-05; in assay [1] (peptide region: H4 38-50, peptide modifications: H4R45me1, binder concentration: 500 nM) it was 0.0107 ± 0.00046; in assay [2] (peptide region: H4 38-50, peptide modifications: H4R45me1, binder concentration: 10 nM), 0.01247 ± 0.00012; in assay [2] (peptide region: H4 38-50, peptide modifications: H4R45me1, binder concentration: 100 nM) it was 0.0215 ± 0.0011; in assay [3] (setting [9]), 0.00306 ± 5.9e-05; in assay [3] (setting [10]) it was 0.00508 ± 7.3e-05. The “peptide microarray binding signal” value in assay [4] (setting [9]) came to 0.0021 ± 4.5e-05; in assay [4] (setting [10]) it was 0.0019 ± 3.6e-05.

Turning to ARRGGVKRISGLI [H4 38-50 A R R G G V K Rcit I S G L I], the “peptide microarray binding signal” value worked out at 0.00395 ± 6.8e-05 in assay [1] (peptide region: H4 38-50, peptide modifications: H4R45cit, binder concentration: 50 nM); 0.00619 ± 7.4e-05 in assay [1] (peptide region: H4 38-50, peptide modifications: H4R45cit, binder concentration: 500 nM); 0.00561 ± 4.7e-05 in assay [2] (peptide region: H4 38-50, peptide modifications: H4R45cit, binder concentration: 10 nM); 0.0163 ± 0.003 in assay [2] (peptide region: H4 38-50, peptide modifications: H4R45cit, binder concentration: 100 nM); 0.012 ± 0.0055 in assay [3] (setting [11]); 0.00976 ± 0.00034 in assay [3] (setting [12]). Also, the results for the “peptide microarray binding signal” value in assay [4] (setting [11]) and in assay [4] (setting [12]) were 0.00521 ± 0.00036 and 0.00271 ± 7.1e-05, respectively.

On to ARRGGVKRISGLI [H4 38-50 A R R G G V Kme2 Rme2a I S G L I], for which the “peptide microarray binding signal” value in assay [1] (peptide region: H4 38-50, peptide modifications: H4K44me2 H4R45me2a, binder concentration: 50 nM) is 0.00665 ± 0.0002; in assay [1] (peptide region: H4 38-50, peptide modifications: H4K44me2 H4R45me2a, binder concentration: 500 nM), 0.00881 ± 0.00022; in assay [2] (peptide region: H4 38-50, peptide modifications: H4K44me2 H4R45me2a, binder concentration: 10 nM), 0.00859 ± 0.00016; in assay [2] (peptide region: H4 38-50, peptide modifications: H4K44me2 H4R45me2a, binder concentration: 100 nM) it was 0.0109 ± 0.00048; in assay [3] (setting [13]) it was 0.00187 ± 6e-05; in assay [3] (setting [14]), 0.00371 ± 0.00016. Besides, the figures for the “peptide microarray binding signal” value in assay [4] (setting [13]) and in assay [4] (setting [14]) were 0.00208 ± 4.3e-05 and 0.00265 ± 9.3e-05, respectively.
